Results from the supplement of paper PMC8728848.
Only a selection was taken, and the strongest signals are over-represented in it overall.

Legend:
Assay in all cases: glycan array binding signal (z-score within array); higher = stronger binding
Details in all cases: glycan notation: IUPAC condensed, linker removed
[1] = target: Fuc(a1-2)Gal(b1-3)GalNAc(b1-4)[Neu5Ac(a2-3)]Gal(b1-4)Glc
Method in brief: (§1)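 Negative Z-scores can be read as non-binding. The Z-score is calculated within each array and then averaged across arrays of one protein sequence at different concentrations or buffers and across linkers. Arrays, 3228 in all, were curated from the Consortium for Functional Glycomics database and kept only where the protein sequence was available.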

[2] = target: Fuc(a1-2)Gal(b1-3)GlcNAc
Method in brief: as §1

[3] = target: Fuc(a1-2)Gal(b1-3)GlcNAc(b1-2)Man(a1-3)[Fuc(a1-2)Gal(b1-3)GlcNAc(b1-2)Man(a1-6)]Man(b1-4)GlcNAc(b1-4)GlcNAc
Method in brief: as §1

[4] = target: Fuc(a1-2)Gal(b1-4)GlcNAc(b1-3)Gal(b1-4)GlcNAc
Method in brief: as §1

[5] = target: Fuc(a1-2)Gal(b1-4)GlcNAc(b1-3)Gal(b1-4)GlcNAc(b1-2)Man(a1-3)[Fuc(a1-2)Gal(b1-4)GlcNAc(b1-3)Gal(b1-4)GlcNAc(b1-2)Man(a1-6)]Man(b1-4)GlcNAc(b1-4)GlcNAc
Method in brief: as §1

[6] = target: Fuc(a1-2)Gal(b1-4)[Fuc(a1-3)]GlcNAc(b1-3)GalNAc
Method in brief: as §1

[7] = target: Fuc(a1-2)Gal6S(b1-4)Glc6S
Method in brief: as §1

[8] = target: Fuc(a1-2)[Gal(a1-3)]Gal(b1-4)GlcNAc(b1-2)Man(a1-3)[Fuc(a1-2)[Gal(a1-3)]Gal(b1-4)GlcNAc(b1-2)Man(a1-6)]Man(b1-4)GlcNAc(b1-4)GlcNAc
Method in brief: as §1

[9] = target: Fuc(a1-2)[Gal(a1-4)]Gal(b1-4)GlcNAc
Method in brief: as §1

[10] = target: Gal(a1-3)Gal(b1-3)[Fuc(a1-4)]GlcNAc(b1-2)Man(a1-3)[Gal(a1-3)Gal(b1-3)[Fuc(a1-4)]GlcNAc(b1-2)Man(a1-6)]Man(b1-4)GlcNAc(b1-4)GlcNAc
Method in brief: as §1

[11] = target: Gal(a1-3)Gal(b1-4)Glc
Method in brief: as §1

[12] = target: Gal(a1-3)Gal(b1-4)[Fuc(a1-3)]GlcNAc
Method in brief: as §1

[13] = target: Gal(a1-3)GalNAc
Method in brief: as §1

[14] = target: Gal(a1-4)Gal(b1-3)GlcNAc(b1-2)Man(a1-3)[Gal(a1-4)Gal(b1-3)GlcNAc(b1-2)Man(a1-6)]Man(b1-4)GlcNAc(b1-4)GlcNAc
Method in brief: as §1

[15] = target: Gal(a1-4)Gal(b1-4)GlcNAc(b1-2)Man(a1-3)[Gal(a1-4)Gal(b1-4)GlcNAc(b1-2)Man(a1-6)]Man(b1-4)GlcNAc(b1-4)GlcNAc
Method in brief: as §1

[16] = target: Gal(a1-4)Gal(b1-4)GlcNAc(b1-3)Gal(b1-4)Glc
Method in brief: as §1

[17] = target: Gal(b1-3)GlcNAc
Method in brief: as §1

[18] = target: Gal(b1-3)GlcNAc(b1-3)Gal(b1-4)GlcNAc(b1-3)Gal(b1-4)GlcNAc(b1-2)[Gal(b1-3)GlcNAc(b1-3)Gal(b1-4)GlcNAc(b1-3)Gal(b1-4)GlcNAc(b1-6)]Man(a1-6)[Gal(b1-3)GlcNAc(b1-3)Gal(b1-4)GlcNAc(b1-3)Gal(b1-4)GlcNAc(b1-2)Man(a1-3)]Man(b1-4)GlcNAc(b1-4)[Fuc(a1-6)]GlcNAc
Method in brief: as §1

[19] = target: Gal(b1-3)GlcNAc(b1-3)GalNAc
Method in brief: as §1

[20] = target: Gal(b1-3)[Fuc(a1-4)]GlcNAc(b1-6)GalNAc
Method in brief: as §1

[21] = target: Gal(b1-4)GlcNAc(b1-3)Gal(b1-4)GlcNAc(b1-3)Gal(b1-4)GlcNAc(b1-2)[Gal(b1-4)GlcNAc(b1-3)Gal(b1-4)GlcNAc(b1-3)Gal(b1-4)GlcNAc(b1-6)]Man(a1-6)[Gal(b1-4)GlcNAc(b1-3)Gal(b1-4)GlcNAc(b1-3)Gal(b1-4)GlcNAc(b1-2)Man(a1-3)]Man(b1-4)GlcNAc(b1-4)[Fuc(a1-6)]GlcNAc
Method in brief: as §1

[22] = target: Gal(b1-4)GlcNAc(b1-3)Gal(b1-4)GlcNAc(b1-3)Gal(b1-4)GlcNAc(b1-3)Gal(b1-4)GlcNAc(b1-2)[Gal(b1-4)GlcNAc(b1-3)Gal(b1-4)GlcNAc(b1-3)Gal(b1-4)GlcNAc(b1-3)Gal(b1-4)GlcNAc(b1-6)]Man(a1-6)[Gal(b1-4)GlcNAc(b1-3)Gal(b1-4)GlcNAc(b1-3)Gal(b1-4)GlcNAc(b1-3)Gal(b1-4)GlcNAc(b1-2)Man(a1-3)]Man(b1-4)GlcNAc(b1-4)[Fuc(a1-6)]GlcNAc
Method in brief: as §1

[23] = target: Gal(b1-4)GlcNAc(b1-3)Gal(b1-4)GlcNAc(b1-3)Gal(b1-4)GlcNAc(b1-3)Gal(b1-4)GlcNAc(b1-3)Gal(b1-4)GlcNAc(b1-2)Man(a1-3)[Gal(b1-4)GlcNAc(b1-3)Gal(b1-4)GlcNAc(b1-3)Gal(b1-4)GlcNAc(b1-3)Gal(b1-4)GlcNAc(b1-3)Gal(b1-4)GlcNAc(b1-2)Man(a1-6)]Man(b1-4)GlcNAc(b1-4)[Fuc(a1-6)]GlcNAc
Method in brief: as §1

[24] = target: Gal(b1-4)GlcNAc(b1-6)GalNAc
Method in brief: as §1

[25] = target: Gal3S(b1-4)[Fuc(a1-3)]GlcNAc
Method in brief: as §1

[26] = target: Gal3S(b1-4)[Fuc(a1-3)]GlcNAc6S
Method in brief: as §1

[27] = target: GalNAc(b1-4)GlcNAc(b1-2)Man(a1-3)[GalNAc(b1-4)GlcNAc(b1-2)Man(a1-6)]Man(b1-4)GlcNAc(b1-4)GlcNAc
Method in brief: as §1

[28] = target: GalNAc(b1-4)GlcNAc(b1-3)GalNAc(b1-4)GlcNAc
Method in brief: as §1

[29] = target: GlcNAc(a1-4)Gal(b1-4)GlcNAc
Method in brief: as §1

[30] = target: GlcNAc(b1-2)[GlcNAc(b1-4)]Man(a1-3)[GlcNAc(b1-2)Man(a1-6)]Man(b1-4)GlcNAc(b1-4)GlcNAc
Method in brief: as §1

[31] = target: GlcNAc(b1-2)[GlcNAc(b1-4)]Man(a1-3)[GlcNAc(b1-4)][GlcNAc(b1-2)[GlcNAc(b1-6)]Man(a1-6)]Man(b1-4)GlcNAc(b1-4)GlcNAc
Method in brief: as §1

[32] = target: GlcNAc(b1-3)Gal
Method in brief: as §1

[33] = target: GlcNAc(b1-3)Gal(b1-4)GlcNAc
Method in brief: as §1

[34] = target: GlcNAc(b1-3)Gal(b1-4)GlcNAc(b1-3)Gal(b1-4)GlcNAc(b1-3)Gal(b1-4)GlcNAc(b1-2)[GlcNAc(b1-3)Gal(b1-4)GlcNAc(b1-3)Gal(b1-4)GlcNAc(b1-3)Gal(b1-4)GlcNAc(b1-6)]Man(a1-6)[GlcNAc(b1-3)Gal(b1-4)GlcNAc(b1-3)Gal(b1-4)GlcNAc(b1-3)Gal(b1-4)GlcNAc(b1-2)Man(a1-3)]Man(b1-4)GlcNAc(b1-4)[Fuc(a1-6)]GlcNAc
Method in brief: as §1

[35] = target: GlcNAc(b1-3)Gal(b1-4)GlcNAc(b1-3)Gal(b1-4)GlcNAc(b1-3)GalNAc
Method in brief: as §1

[36] = target: Man(a1-2)Man(a1-3)Man
Method in brief: as §1

[37] = target: Man(a1-2)Man(a1-3)[Man(a1-2)Man(a1-6)]Man(a1-6)[Man(a1-2)Man(a1-2)Man(a1-3)]Man(b1-4)GlcNAc(b1-4)GlcNAc
Method in brief: as §1

[38] = target: Man(a1-3)[Man(a1-6)]Man(a1-6)[Man(a1-2)Man(a1-3)]Man(b1-4)GlcNAc(b1-4)GlcNAc
Method in brief: as §1

[39] = target: Neu5Ac(a2-3)Gal(b1-3)GlcNAc
Method in brief: as §1

[40] = target: Neu5Ac(a2-3)Gal(b1-4)Glc
Method in brief: as §1

[41] = target: Neu5Ac(a2-3)Gal(b1-4)GlcNAc(b1-3)Gal(b1-4)GlcNAc(b1-3)GalNAc
Method in brief: as §1

[42] = target: Neu5Ac(a2-3)Gal(b1-4)[Fuc(a1-3)]GlcNAc(b1-3)GalNAc
Method in brief: as §1

[43] = target: Neu5Ac(a2-3)Gal(b1-4)[Fuc(a1-3)]GlcNAc(b1-6)[Neu5Ac(a2-3)Gal(b1-3)]GalNAc
Method in brief: as §1

[44] = target: Neu5Ac(a2-6)Gal
Method in brief: as §1

[45] = target: Neu5Ac(a2-6)Gal(b1-4)GlcNAc(b1-2)Man(a1-3)[Neu5Ac(a2-6)Gal(b1-4)GlcNAc(b1-2)Man(a1-6)]Man(b1-4)GlcNAc(b1-4)GlcNAc
Method in brief: as §1

[46] = target: Neu5Ac(a2-6)Gal(b1-4)GlcNAc(b1-3)Gal(b1-4)GlcNAc
Method in brief: as §1

[47] = target: Neu5Ac(a2-6)Gal(b1-4)GlcNAc(b1-3)Gal(b1-4)GlcNAc(b1-3)Gal(b1-4)GlcNAc(b1-2)Man(a1-3)[Neu5Ac(a2-6)Gal(b1-4)GlcNAc(b1-3)Gal(b1-4)GlcNAc(b1-3)Gal(b1-4)GlcNAc(b1-2)Man(a1-6)]GalNAc
Method in brief: as §1

B1: PX9961U-pdi-543-24-543 (Parabacteroides distasonis) (protein)
chain: EEPVGEFLPGQVESEENIEGIVTGAYAVLDGYYASDAINSGCSNWQFGDVVSDDAYKGGGGTGDQNQIHLMEIFNANPTGIDFEARWAALYEGIKRCNQAIRLLNGSEVKNKEQRLAEMRFLRGHYYFNLKIIYNQIPWIDETLVDPNEYNKKSNIEFSSDQLWEKILEEFSAAYKVLPESQADYGRPTKMAARAYMAKVYLYQSKWKECLEACDEVIQSGKYELFPDFRNVFLPENDNCSEIIFAIQLSINDGSPNNENGSYGDRLLPPGGPYPVYGFLRPTQNLVNAYKTDVKGLPYNDGKDVSENDYVDVRLDHTLARPNIPFMDVQLYDWTPREASVYGPYSPKKRLVSLNSTYYSPIWPYVNALNFYVIRYADLLLWRAEAAIETGDLETGRKYINMIRERAKNTQHVKTMDQSQDAANYKVGVYDEPFKSKNEAVQALRMERRLEMAHEGIRFFDLVRWGVADEVINAYIAKEKVFRSHLQNAHFVKGKHEYFPIPQSMIDICGTEVMKQNPGY
[1]
  glycan array binding signal (z-score): -0.337
[2]
  glycan array binding signal (z-score): -0.324
[3]
  glycan array binding signal (z-score): 7.29
[4]
  glycan array binding signal (z-score): -0.463
[5]
  glycan array binding signal (z-score): -0.241
[6]
  glycan array binding signal (z-score): 3.47
[7]
  glycan array binding signal (z-score): -0.226
[8]
  glycan array binding signal (z-score): 8.53
[9]
  glycan array binding signal (z-score): -0.379
[10]
  glycan array binding signal (z-score): 4.38
[11]
  glycan array binding signal (z-score): -0.175
[12]
  glycan array binding signal (z-score): 0.287
[13]
  glycan array binding signal (z-score): -0.348
[14]
  glycan array binding signal (z-score): -0.428
[15]
  glycan array binding signal (z-score): 2.13
[16]
  glycan array binding signal (z-score): -0.389
[17]
  glycan array binding signal (z-score): -0.43
[18]
  glycan array binding signal (z-score): 4.42
[19]
  glycan array binding signal (z-score): -0.385
[20]
  glycan array binding signal (z-score): 3.44
[21]
  glycan array binding signal (z-score): 6.31
[22]
  glycan array binding signal (z-score): 3.38
[23]
  glycan array binding signal (z-score): 7.11
[24]
  glycan array binding signal (z-score): -0.178
[25]
  glycan array binding signal (z-score): -0.303
[26]
  glycan array binding signal (z-score): -0.27
[27]
  glycan array binding signal (z-score): -0.253
[28]
  glycan array binding signal (z-score): 0.352
[29]
  glycan array binding signal (z-score): -0.445
[30]
  glycan array binding signal (z-score): -0.415
[31]
  glycan array binding signal (z-score): -0.386
[32]
  glycan array binding signal (z-score): -0.394
[33]
  glycan array binding signal (z-score): -0.432
[34]
  glycan array binding signal (z-score): -0.308
[35]
  glycan array binding signal (z-score): -0.417
[36]
  glycan array binding signal (z-score): -0.489
[37]
  glycan array binding signal (z-score): -0.408
[38]
  glycan array binding signal (z-score): 6.64
[39]
  glycan array binding signal (z-score): -0.408
[40]
  glycan array binding signal (z-score): -0.368
[41]
  glycan array binding signal (z-score): -0.376
[42]
  glycan array binding signal (z-score): 3.69
[43]
  glycan array binding signal (z-score): 1.28
[44]
  glycan array binding signal (z-score): -0.428
[45]
  glycan array binding signal (z-score): -0.347
[46]
  glycan array binding signal (z-score): -0.364
[47]
  glycan array binding signal (z-score): 0.5
